# Bioassay records as filed in PubChem.
# In the library only some 2.7% were active in any assay of this set; here they are far more common.
# gsp agonist: qHTS for Agonist of gsp, the Etiologic Mutation Responsible for Fibrous Dysplasia/McCune-Albright Syndrome: qHTS. gsp mutant cells, cAMP HTRF, 30 min. Potency, µM (doses to about 76.9 µM), for the others: at the top dose activation (cAMP increase), usual class: activators. 340,000 compounds, 0.13% hits; active = well fitted activation curve with a large enough effect; inconclusive = small, poorly fitted or top-dose-only effect, or another doubt; inactive = no such curve, though single readings can be large or run the other way; cell line not stated here;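 note: phosphodiesterase inhibitor Ro 20-1724 added with compounds to block cAMP breakdown; potency is the fitted concentration of half-maximal effect; nearly all actives have a fitted effect of over 60% in size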
#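 Cells in DMEM/10% FBS with G418 were pretreated with compounds in DMSO plus […] (300 uM stock) for 30 min at 37C. cAMP was measured by HTRF (cAMP-d2 plus anti-cAMP antibody-K) after 30 min at room temperature.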
# gsp antag: qHTS for Antagonists of gsp, the Etiologic Mutation Responsible for Fibrous Dysplasia/McCune-Albright Syndrome: qHTS; gsp-mutant cells, cAMP HTRF, 30 min; Potency, µM (doses to about 76.9 µM), inactives show top-dose activity change, negative = inhibition, actives largely listed as inhibitors; 340,000 compounds, 0.4% hits; AID 624288, 2012; calls by dose curve; cell line not stated here;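 note: intracellular cAMP measured with PDE inhibitor Ro 20-1724 present during compound exposure; potency is the fitted concentration of half-maximal effect; % is set by controls: 0 for no effect and ±100 for the full control effect; nearly all actives have a fitted effect of over 65% in size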
#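 Cells, 2000/well, grown 16–24 h in DMEM 10% FBS with 0.5 mg/ml G418, then compounds plus […] (300 uM addition stock), 30 min at 37C. cAMP read by HTRF (cAMP-d2 and anti-cAMP antibody-K in lysis buffer) after 30 min RT.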
# ClpP mod: qHTS Assay for Activators of ClpP; ATP-dependent Clp protease proteolytic subunit (Bacillus subtilis (strain 168)), P80244; purified B. subtilis ClpP, FRET peptide cleavage, 20 min; Potency, µM (doses to about 57.5 µM), for inactives: at the highest dose activity change, negative = active; 340,000 compounds, 1.9% hits; active = well fitted falling curve with a large enough effect; inconclusive = small, poorly fitted or top-dose-only effect; inactive = no such curve, though single readings can be large or run the other way; note: potency is the fitted concentration of half-maximal effect; the source files actives as falling curves though it sought activators and does not explain the sign; nearly all actives have a fitted effect of over 65% in size
#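 Purified B. subtilis ClpP, 10 microg/mL final in Tris/HCl pH8 with KCl, BSA, glycerol and Tween-20, cleaved an Abz/nitrotyrosine-quenched decapeptide. Fluorescence (ex 320, em 430) was read at 0 and 20 min at room temperature. Delta was normalized to 5.8 microM ADEP and DMSO/no-enzyme controls.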
# RXFP1 ag: qHTS Assay for Agonists of the Relaxin Receptor RXFP1; Potency, µM (doses to about 57.5 µM), for inactives: at the top dose activation, most hits filed as activators; 370,000 compounds, 0.3% hits; Relaxin receptor 1 (Homo sapiens), Q9HBX9; HEK293T-RXFP1 cAMP TR-FRET, 30 min; response scale: percent of porcine relaxin response, buffer zero; active = well fitted activation curve with a large enough effect; inconclusive = small, poorly fitted or top-dose-only effect; note: potency is the fitted concentration of half-maximal effect; % is set by controls: 0 for no effect and ±100 for the full control effect; nearly all actives have a fitted effect of over 60% in size
# Target sequence (Q9HBX9 whole entry, looked up): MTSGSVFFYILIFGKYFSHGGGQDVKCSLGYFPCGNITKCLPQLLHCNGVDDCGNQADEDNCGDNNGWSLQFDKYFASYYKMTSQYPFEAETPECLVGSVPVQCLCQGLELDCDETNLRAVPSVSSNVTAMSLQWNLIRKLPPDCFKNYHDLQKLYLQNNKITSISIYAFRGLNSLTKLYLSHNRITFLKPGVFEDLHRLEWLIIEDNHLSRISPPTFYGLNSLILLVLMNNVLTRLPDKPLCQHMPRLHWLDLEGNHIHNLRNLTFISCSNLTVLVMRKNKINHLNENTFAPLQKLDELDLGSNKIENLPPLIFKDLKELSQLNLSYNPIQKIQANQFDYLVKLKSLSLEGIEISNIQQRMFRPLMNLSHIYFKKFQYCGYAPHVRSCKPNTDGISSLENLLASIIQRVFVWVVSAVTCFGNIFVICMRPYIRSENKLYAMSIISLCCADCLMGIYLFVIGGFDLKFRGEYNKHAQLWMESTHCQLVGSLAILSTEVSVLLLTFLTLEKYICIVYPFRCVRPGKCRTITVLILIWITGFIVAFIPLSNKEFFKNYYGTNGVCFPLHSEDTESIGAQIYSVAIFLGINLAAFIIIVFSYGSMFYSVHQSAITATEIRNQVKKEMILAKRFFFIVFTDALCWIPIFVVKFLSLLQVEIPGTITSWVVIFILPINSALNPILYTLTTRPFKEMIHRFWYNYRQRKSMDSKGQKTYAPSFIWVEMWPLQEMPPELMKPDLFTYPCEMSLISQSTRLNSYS
#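 cAMP rise read by TR-FRET after 30 min, 37C compound exposure (up to 58 uM) in RXFP1-transfected HEK293 cells with Ro 20174 present. EC50 from Hill-equation fits, with 29 nM porcine relaxin as 100% and buffer as basal.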
# RXFP1 antag: qHTS Assay for Antagonists of the Relaxin Receptor RXFP1 | Relaxin receptor 1 (Homo sapiens), Q9HBX9 | HEK293-RXFP1, relaxin-stimulated cAMP HTRF, 30 min; hits give low values | activity change, negative = inhibition, % at 57.5 µM | 350,000 compounds, 0.59% hits | AID 1259400, 2018;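 active = activity change of -60% or lower, but not beyond a set lower limit; inconclusive = change between -60% and -40%, or beyond the set limit; inactive = change above -40%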; note: % is set by controls: 0 for no effect and ±100 for the full control effect
# Akt phos inh: HTS Assay for Inhibitors of Akt Phophorylation: Primary Screen. Neuro2A IGF-stimulated pAkt S473 HTRF, 20 min; hits give low values. activity change, % for hits at 50 µM. 360,000 compounds, 0.32% hits; in the data active = activity change below about -80%; inconclusive = mostly about -51% to -80%; note: % is set by controls: 0 for no effect and ±100 for the full control effect
#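 Neuro2A cells (4,500/well, DMEM with 0.5% FBS) were treated with compound at a single 50 µM final concentration, stimulated with 6 nM IGF for 20 min at 37 °C, and lysed. Phospho-Akt Ser473 was read by HTRF as 665/615 ratio ×10^4.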
# Starred values were filed as active, the others as inactive; i = inactive; ? = inconclusive; · = no result given; [ ] = dose if it differs, or a comment.
SMILES,gsp agonist,gsp antag,ClpP mod,RXFP1 ag,RXFP1 antag,Akt phos inh
CC(=O)Oc1ccc(/C=N\NC(=O)c2cc3c(ccc4ccccc43)o2)cc1,28%,11µM*,3%,4%,-1,i
O=C(N/C(=C\c1ccccc1)C(=O)N1CCOCC1)c1ccc(Br)o1,?,0%,·,-1%,-70*,i
O=C(NCc1cccnc1)c1cc(C2CCCN(C(=O)c3cccc(O)c3)C2)on1 (configuration not stated),·,·,0%,·,·,i
CCn1c(=NC(=O)c2ccc(S(=O)(=O)N3CCOCC3)cc2)sc2cccc(OC)c21,-8%,1%,32µM*,8%,-5,i
CC(=O)/C(=C/Nc1ccc(Oc2ccccc2)cc1)c1ccccc1,?,-4%,7.9µM*,2%,·,i
COc1ccccc1C(=O)Nc1ccc(S(=O)(=O)Nc2ncccn2)cc1,·,·,-1%,?,4,·
COc1cc(NC(=O)c2ccc(NC(=O)N3CCSc4ncccc43)cc2)cc(OC)c1,·,·,32µM*,-1%,-22,·
CCCn1c(=O)[nH]c(=O)c2c1nc(-c1ccc(C(F)(F)F)cc1)n2CCOC,17%[15.4 µM],-13%,·,1%,2,i
O=C1CC(N2CCN(c3ccc(Cl)c(Cl)c3)CC2)C(=O)N1 (configuration not stated),-22%,-4%,-1%,0%,-1,-120%*
CC(C(=O)N1CCN(c2ccc(Cl)cc2)CC1)c1ncc(C(F)(F)F)cc1Cl (configuration not stated),-62%,35µM*,-2%,0%,7,i
Cc1ccc(-c2nnc3ccc(SCC(=O)NCc4ccco4)nn23)cc1,34%,0%,?,9%,16,?
Cc1ncc(CO)c2c1Oc1nc(-c3ccccc3F)nc(SCC(=O)N(C)c3ccccc3)c1C2,-23%,40µM*,1%,0%,-91*,i
COC(CNC(=O)c1ccc(Cn2c(=S)[nH]c3cc4c(cc3c2=O)OCO4)cc1)OC,-9%,-9%,1%,4%,-98*,i
O=Cc1ccccc1C=O,·,·,·,·,7,·
C=C1C=C(C)n2ncc(C(=O)Nc3ccc(NC(C)=O)c(Cl)c3)c2N1,·,·,0%,·,·,·
O=C(CCCCCn1c(=O)[nH]c2ccccc2c1=O)NCCc1ccccc1,·,·,32µM*,4%,-20,·
CN(c1ccccc1)S(=O)(=O)c1cccc(NC(=O)c2ccc3ncsc3c2)c1,-10%[15.4 µM],25µM*,·,0%,-12,i
C[C@@H]1CCCCO[C@H](CN(C)C(=O)c2ccccc2)[C@@H](C)CN([C@H](C)CO)C(=O)c2cc(NC(=O)c3ccncc3)ccc2O1,-53%,·,1%,·,-8,i
CCCC1=Nc2cc(C(=O)NCCN3CCOCC3)ccc2Sc2ccccc21,19%,-11%,1%,-4%,-100*,i
CCN(CC)S(=O)(=O)c1cccc(NC(=O)CC2CCCC2)c1,-27%[15.4 µM],-2%,·,3%,-17,i
O=C(C[n+]1ccccc1)c1ccc(I)cc1,·,·,-2%,·,·,·
Cc1ccc(N(Cc2cc(=O)[nH]c3ccccc23)C(=O)c2ccco2)cc1,20%,-3%,-13%,0%,6,-119%*
COc1cc(C)c(NC(C)C(=O)c2c(C)[nH]c3ccccc23)cc1OC (configuration not stated),·,·,0%,·,·,·
O=S(=O)(c1cc(Cl)cc(Cl)c1)N1CCN(c2nc(-c3cccs3)nc3ccccc23)CC1,·,·,4%,·,·,·
CC1=C(c2ccc(C)cc2)S(=O)(=O)NC1=NCc1cccc(F)c1,·,·,1%,-3%,-8,·
SMILES,gsp agonist,gsp antag,ClpP mod,RXFP1 ag,RXFP1 antag,Akt phos inh
COc1ccc(-c2ccnc3nc(N4CCOCC4)nn23)cc1,0%,2%,16µM*,9%,-7,i
CCOc1ccc(-c2nc3c(c(CC)nn3-c3ccccc3)c3cc(OC)c(OC)cc23)cc1,·,·,-11%,8%,-2,·
CN1CCc2c(sc3nc(SCC(=O)N4CCOCC4)nc(N)c23)C1,?,3%,?,17%,9,-104%*
Cc1ccc(C)c(N(C(=O)c2snc(C(N)=O)c2N)C(C(=O)NCC2CCCO2)c2cccs2)c1 (configuration not stated),20%[15.4 µM],·,·,3%,?,i
CCC(Sc1nc2cc3c(cc2c(=O)n1CCCC(=O)NCc1ccc2c(c1)OCO2)OCO3)C(=O)NCCCOC (configuration not stated),·,·,-3%,2%,-106*,·
Cc1ccc(OCCSc2nnc(-c3cccs3)n2C)cc1,-18%,-16%,-1%,-5%,-5,i
Cc1cc(C)c(NC(=O)/C(=C/c2ccco2)c2ccccc2)c(C)c1,-8%,40µM*,-1%,0%,-7,i
CCCCCn1c(=NC(=O)c2ccco2)c(C(=O)OCC)cc2c(=O)n3ccccc3nc21,-3%,?,16µM*,3%,2,i
O=C(Nc1ccccc1-c1nc2ccccc2s1)c1ccc(F)cc1,·,·,-3%,18%,-6,·
CCN(CC)CC(O)COc1ccc2c(c1)OCO2 (configuration not stated),-18%,3%,13µM*,2%,3,i
COc1ccc(S(=O)(=O)N2CCCCC2)cc1NC(=O)CSc1ncnc2ccccc12,20µM*,27%,0%,?,·,i
Cc1nc2c(C(=O)NCc3ccc4c(c3)OCO4)cnn2c(C)c1Cc1ccc(F)cc1Cl,-11%,0%,35µM*,3%,-13,i
N#C/C(=C/c1ccc(N2CCCCCC2)o1)c1ccc(F)cc1,4%,?,32µM*,·,-24,i
Cc1cc(C)c(S(=O)(=O)N2CCN(S(=O)(=O)N3CCCCCC3)CC2)c(C)c1,-4%[15.4 µM],-31%,1%,2%,6,i
CCOC(=O)c1cc(S(=O)(=O)N2CCN(c3ccc(F)cc3)CC2)[nH]n1,·,·,-1%,·,-20,·
COc1ccc(OC)c(NC(=O)c2ccc3c(c2)c(C)c(C)n3Cc2ccc(F)cc2)c1,·,·,22µM*,0%,-2,·
O=C(O)CCNC(=O)COc1ccc2c3c(c(=O)oc2c1)CCCC3,4%,10%,4%,10%,-8,i
COc1ccc2c(c1C)CCC(C)(C#N)C2=O (configuration not stated),8%,2%,·,·,11,i
